Laboratory results: PubChem BioAssay AID1159580 (chemical genetic matrix, 2015)
The campaign covered roughly 5,500 compounds. About 2,000 (36%) were called active. Not shown: some 18% with an inconclusive outcome. Rule as the data show it: active = normalized growth mostly below about 0.91 (no sharp cut-off); inconclusive = no clear call, values can overlap the other calls; inactive = mostly above about 0.92. The list shows a part of the results.

Assay: chemical genetic growth profiling, strain panel (AID 1159580);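 also: tested at 20 µM; growth read once vehicle control cultures reached saturation at 30 °C; 1 = growth at the plate median or of vehicle wells; lower values mean less growth of the strain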
Conditions: growth OD

Measured: normalized growth

Fc1ccc([C@@H]2CCNC[C@H]2COc2ccc3c(c2)OCO3)cc1
inactive: S. cerevisiae deletion strains, locus YJR075W, strain HOC1, hits give low values 1.03 | S. cerevisiae deletion strains, locus YKL009W, strain mrt4, hits give low values 1.03 | S. cerevisiae deletion strains, locus YKL068W, hits give low values 1 | S. cerevisiae deletion strains, locus YKL085W, strain MDH1 (second series), hits give low values 0.991 | S. cerevisiae deletion strains, locus YKL085W, strain MDH1, hits give low values 0.991 | S. cerevisiae deletion strains, locus YKL160W, strain elf1, hits give low values 0.99 | S. cerevisiae deletion strains, locus YKL190W, strain CNB1, hits give low values 1.01 | S. cerevisiae deletion strains, locus YKR001C, strain vps1, hits give low values 1.02 | S. cerevisiae deletion strains, locus YKR026C, strain gcn3, hits give low values 1.01 | S. cerevisiae deletion strains, locus YKR091W, strain srl3, hits give low values 0.999 | S. cerevisiae deletion strains, locus YLL001W, strain dnm1, hits give low values 1 | S. cerevisiae deletion strains, locus YLL026W, hits give low values 0.998 | S. cerevisiae deletion strains, locus YLL041C, strain sdh2, hits give low values 1 | S. cerevisiae deletion strains, locus YLR027C, strain aat2, hits give low values 1 | S. cerevisiae deletion strains, locus YLR039C, strain RIC1, hits give low values 1.09 | S. cerevisiae deletion strains, locus YLR058C, strain SHM2, hits give low values 1.01 | S. cerevisiae deletion strains, locus YLR102C, strain apc9, hits give low values 1.02 | S. cerevisiae deletion strains, locus YLR113W, strain HOG1, hits give low values 0.995 | S. cerevisiae deletion strains, locus YLR221C, strain rsa3, hits give low values 1.01 | S. cerevisiae deletion strains, locus YLR258W, strain gsy2, hits give low values 1.01 | S. cerevisiae deletion strains, locus YLR262C, strain YPT6 (second series), hits give low values 1.08 | S. cerevisiae deletion strains, locus YLR262C, strain YPT6, hits give low values 1.09 | S. cerevisiae deletion strains, locus YLR268W, strain sec22, hits give low values 0.989 | S. cerevisiae deletion strains, locus YLR320W, strain mms22, hits give low values 0.984 | S. cerevisiae deletion strains, locus YLR330W, strain CHS5, hits give low values 1.01 | S. cerevisiae deletion strains, locus YLR342W, strain FKS1 (second series), hits give low values 1.06 | S. cerevisiae deletion strains, locus YLR342W, strain FKS1, hits give low values 0.996 | S. cerevisiae deletion strains, locus YLR357W, strain rsc2, hits give low values 0.998 | S. cerevisiae deletion strains, locus YLR370C, strain arc18, hits give low values 0.994 | S. cerevisiae deletion strains, locus YLR371W, strain rom2, hits give low values 1.01 | S. cerevisiae deletion strains, locus YLR384C, strain iki3, hits give low values 0.995 | S. cerevisiae deletion strains, locus YLR418C, strain cdc73, hits give low values 1.01 | S. cerevisiae deletion strains, locus YML016C, strain PPZ1, hits give low values 1.01 | S. cerevisiae deletion strains, locus YML032C, strain rad52, hits give low values 1.02 | S. cerevisiae deletion strains, locus YML120C, strain ndi1, hits give low values 0.991 | S. cerevisiae deletion strains, locus YML124C, strain tub3, hits give low values 1 | S. cerevisiae deletion strains, locus YMR058W, strain fet3, hits give low values 1 | S. cerevisiae deletion strains, locus YMR078C, strain ctf18, hits give low values 1.01 | S. cerevisiae deletion strains, locus YMR125W, strain sto1, hits give low values 0.999 | S. cerevisiae deletion strains, locus YMR129W, hits give low values 0.995 | S. cerevisiae deletion strains, locus YMR205C, strain PFK2, hits give low values 0.98 | S. cerevisiae deletion strains, locus YMR223W, strain ubp8, hits give low values 1.03 | S. cerevisiae deletion strains, locus YMR231W, strain pep5, hits give low values 1.01 | S. cerevisiae deletion strains, locus YMR263W, strain SAP30, hits give low values 1 | S. cerevisiae deletion strains, locus YMR307W, strain GAS1, hits give low values 1.13 | S. cerevisiae deletion strains, locus YNL067W, strain RPL9B, hits give low values 0.994 | S. cerevisiae deletion strains, locus YNL071W, strain lat1, hits give low values 1 | S. cerevisiae deletion strains, locus YNL128W, strain TEP1, hits give low values 1.02 | S. cerevisiae deletion strains, locus YNL153C, strain GIM3, hits give low values 0.979 | S. cerevisiae deletion strains, locus YNL183C, strain NPR1, hits give low values 1.01 | S. cerevisiae deletion strains, locus YNL209W, strain ssb2, hits give low values 1 | S. cerevisiae deletion strains, locus YNL233W, strain BNI4, hits give low values 1 | S. cerevisiae deletion strains, locus YNL248C, strain rpa49, hits give low values 1.02 | S. cerevisiae deletion strains, locus YNL250W, strain rad50, hits give low values 1 | S. cerevisiae deletion strains, locus YNL271C, strain bni1, hits give low values 1.02 | S. cerevisiae deletion strains, locus YNL298W, strain CLA4, hits give low values 1.01 | S. cerevisiae deletion strains, locus YNL307C, strain MCK1, hits give low values 1.03 | S. cerevisiae deletion strains, locus YNL322C, strain KRE1 (second series), hits give low values 1.01 | S. cerevisiae deletion strains, locus YNL322C, strain KRE1, hits give low values 1.01 | S. cerevisiae deletion strains, locus YNR049C, strain mso1, hits give low values 1 | S. cerevisiae deletion strains, locus YNR052C, strain pop2, hits give low values 1.02 | S. cerevisiae deletion strains, locus YOL006C, strain TOP1, hits give low values 1.06 | S. cerevisiae deletion strains, locus YOL012C, strain htz1 1.14 | S. cerevisiae deletion strains, locus YOL147C, strain pex11, hits give low values 1 | S. cerevisiae deletion strains, locus YOR001W, strain rrp6, hits give low values 0.983 | S. cerevisiae deletion strains, locus YOR061W, strain CKA2, hits give low values 1.01 | S. cerevisiae deletion strains, locus YOR069W, strain VPS5, hits give low values 1.01 | S. cerevisiae deletion strains, locus YOR070C, strain gyp1, hits give low values 1 | S. cerevisiae deletion strains, locus YOR080W, strain dia2, hits give low values 1 | S. cerevisiae deletion strains, locus YOR083W, strain WHI5, hits give low values 1.01 | S. cerevisiae deletion strains, locus YOR106W, strain vam3, hits give low values 1 | S. cerevisiae deletion strains, locus YOR136W, strain idh2, hits give low values 1.01 | S. cerevisiae deletion strains, locus YOR144C, strain elg1, hits give low values 1 | S. cerevisiae deletion strains, locus YOR184W, strain ser1, hits give low values 1.05 | S. cerevisiae deletion strains, locus YOR231W, strain MKK1, hits give low values 1.03 | S. cerevisiae deletion strains, locus YOR265W, strain rbl2, hits give low values 0.996 | S. cerevisiae deletion strains, locus YOR270C, strain vph1, hits give low values 0.905 | S. cerevisiae deletion strains, locus YOR290C, strain snf2, hits give low values 1.03 | S. cerevisiae deletion strains, locus YOR316C, strain cot1, hits give low values 1 | S. cerevisiae deletion strains, locus YPL051W, strain arl3, hits give low values 1 | S. cerevisiae deletion strains, locus YPL055C, strain LGE1, hits give low values 1.01 | S. cerevisiae deletion strains, locus YPL078C, strain atp4, hits give low values 1.01 | S. cerevisiae deletion strains, locus YPL106C, strain sse1, hits give low values 1.03 | S. cerevisiae deletion strains, locus YPL240C, strain hsp82, hits give low values 1.02 | S. cerevisiae deletion strains, locus YPL241C, strain CIN2, hits give low values 1.01 | S. cerevisiae deletion strains, locus YPL256C, strain CLN2, hits give low values 1.04 | S. cerevisiae deletion strains, locus YPR119W, strain clb2, hits give low values 1.01 | S. cerevisiae deletion strains, locus YPR141C, strain kar3, hits give low values 1 | S. cerevisiae deletion strains, locus YPR163C, strain tif3, hits give low values 1 | S. cerevisiae deletion strains, locus YPR167C, strain met16, hits give low values 1.01 | S. cerevisiae deletion strains, strain wtn01, hits give low values 0.998 | S. cerevisiae strains, strain wild type, hits give low values 1.02
